Laboratory results taken from PubChem BioAssay (NCI).
The panel holds about 79,000 compounds, 15% with a hit somewhere; the sample as a whole holds those more often. Cut-off read from the data, not from the text of the source: active = growth inhibition above about 70%; inactive = the rest.

Legend:
[1] = NCI Yeast Anticancer Drug Screen. Data for the rad50 strain (AID 155);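 note: 0% = growth of vehicle-only cultures of the same strain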; conditions: S. cerevisiae rad50 strain growth inhibition; at 50.0 µM; active compounds read high
Outline: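 Inhibition values express reduced yeast growth in compound-treated cultures relative to vehicle-treated controls.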

[2] = NCI Yeast Anticancer Drug Screen. Data for the mec2-1 strain (AID 157); conditions: S. cerevisiae mec2-1 strain, at 50.0 µM, active compounds read high
Outline: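 Compounds were applied to mec2-1 yeast cells. Their growth was then compared with that of vehicle-treated cultures to give growth inhibition.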

[3] = NCI Yeast Anticancer Drug Screen. Data for the sgs1 mgt1 strain (AID 161);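 note: 0% = growth of cultures given vehicle only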; conditions: S. cerevisiae sgs1 mgt1 strain, at 50.0 µM, active compounds read high
Outline: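 Compounds are added to genetically altered yeast, and growth is compared with cultures given vehicle alone to give percent inhibition.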

[4] = NCI Yeast Anticancer Drug Screen. Data for the cln2 rad14 strain (AID 165);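 note: 0% = growth equal to vehicle treated cultures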; conditions: S. cerevisiae cln2 rad14 strain, at 50.0 µM, active compounds read high
Outline: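 Strain: cln2 rad14 yeast, altered in cell cycle control and DNA damage repair. Read-out: growth inhibition vs vehicle.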

[5] = NCI Yeast Anticancer Drug Screen. Data for the bub3 strain (AID 167); conditions: S. cerevisiae bub3 mutant strain, at 50.0 µM, active compounds read high
Outline: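 Steps: expose the mutant yeast strain to compound; grow alongside vehicle-treated cultures; measure growth; express inhibition against the vehicle cultures.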

[6] = NCI Yeast Anticancer Drug Screen. Data for the mlh1 rad18 strain (AID 175); conditions: S. cerevisiae mlh1 rad18 strain growth inhibition; at 50.0 µM; active compounds read high
Outline: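 A repair-deficient yeast strain is exposed to test compound, and growth is scored relative to vehicle-treated controls.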

Measured: growth inhibition

COc1ccc(CCCNC(=O)c2cc(OC)c(OC)cc2CCO)cc1OC
inactive: [1] 18.9% | [2] 15.1% | [3] -45.5% | [4] -9.6% | [5] -31.2% | [6] -11.8%

C=CCNC(=O)OCCCl
inactive: [1] 6% | [2] -1.45% | [3] -9.6% | [4] 5.95% | [5] -4.5% | [6] 15.1%

C/C(=N/NC(=O)CC#N)c1ccccc1
inactive: [1] 25.2% | [2] -0.5% | [3] 16.7% | [4] -20.6% | [5] 27.7% | [6] 0.4%

O=C(OCC1CCCO1)c1ccc(Cl)cc1 (stereo not given)
inactive: [1] 13.7% | [2] -4.4% | [3] 24.9% | [4] 34.1% | [5] 8% | [6] 7.2%

COc1cc2c(cc1OC)NC(C)=CC(C)=N2
inactive: [1] -14.3% | [2] 5.1% | [3] 0.3% | [4] 25.2% | [5] 25.7% | [6] 15.9%

CCCCCCCCC1CO1 (stereo not given)
inactive: [1] 0.9% | [2] 3.55% | [3] -10.8% | [4] -19.5% | [5] -3.95% | [6] -6.85%

Cc1ccc([N+](=O)[O-])cc1N1CCNC1=O
inactive: [1] 8.05% | [2] -17.2% | [3] -12.2% | [4] -62.7% | [5] 9% | [6] -21.9%

CN(Cc1ccccc1)C(=O)c1cccc(C(=O)N(C)Cc2ccccc2)c1
inactive: [1] 9.85% | [2] 22.5% | [3] 19.1% | [4] 13.8% | [5] 21.7% | [6] 17.6%

Cn1c(=O)c2c(nc3n(C)c(=O)c4ccccc4n23)n(C)c1=O
inactive: [1] 64.7% | [2] 32.8% | [3] -8.15% | [4] 7.3% | [5] 5.45% | [6] 45.6%

CO[Si](CCCN)(OC)OC
inactive: [1] -0.65% | [2] -44.8% | [3] -13.4% | [4] -8.7% | [5] 11.8% | [6] 35.9%

S=C1Nc2ccccc2C2CC=NN12 (stereo not given)
inactive: [1] -1.75% | [2] -4.15% | [3] 10.6% | [4] -30% | [5] -44.6% | [6] 29.4%

COC(=O)c1ccc(Cc2ccc(C(=O)OC)o2)o1
inactive: [1] -9.05% | [2] 9.2% | [3] -5.25% | [4] -25.4% | [5] -8.35% | [6] -13.8%

CCOC(=O)CC(=O)c1ccccc1SC
inactive: [1] 13.2% | [2] -1.55% | [3] -6.1% | [4] 4.4% | [5] -1.45% | [6] 17.4%

CCCCCCN1CCc2c(C)c(C#N)c3nc4ccccc4n3c21
inactive: [1] -8.45% | [2] -8.05% | [3] -0.95% | [4] 10.9% | [5] 19.1% | [6] 21.8%

CSc1cnn(CCC#N)c(=O)n1
inactive: [1] 16.4% | [2] 14.1% | [3] 19.9% | [4] 2.4% | [5] 15.7% | [6] 2.35%

COc1cc([N+](=O)[O-])cc(C=O)c1O
inactive: [1] 6.8% | [2] 28.4% | [3] 0.7% | [4] -67.5% | [5] -38.8% | [6] 11.7%

CSC(N)=NC1CCCCC1
inactive: [1] -7.35% | [2] 0.1% | [3] -6.05% | [4] -30.4% | [5] 35.9% | [6] 6.15%

COc1ccc(OCc2nc3cc(C(F)(F)F)ccc3nc2-c2ccccc2)cc1
inactive: [1] -2.65% | [2] 3.45% | [3] 11.2% | [4] 5.2% | [5] 25.9% | [6] -70.4%

Fc1ccc(Nc2cc(F)cc(F)c2)cc1
inactive: [1] 22.7% | [2] 8.45% | [3] 17.4% | [4] 3.2% | [5] 10.6% | [6] 11.1%

COC1CCC2(C)C3CCC4C(=CCC5C(C)(C)C(O)CCC45C)CC3(C)CCC2C1(C)C (stereo not given)
inactive: [1] -8.45% | [2] -12.3% | [3] -31.3% | [4] -25.4% | [5] 1.2% | [6] -12.7%

CC(=O)N1c2ccccc2C2(C)CCCC(O)C12O (stereo not given)
inactive: [1] 8.05% | [2] 6.05% | [3] -3.9% | [4] 1.9% | [5] 6.5% | [6] -23.9%

CC1(C2(C)SCCS2)SCCS1
inactive: [1] 11.2% | [2] 2.9% | [3] -1% | [4] 11.2% | [5] -8.55% | [6] 10.5%

O=C(OCCN1CCOCC1)c1cc2ccccc2oc1=O
inactive: [1] 1.8% | [2] 2.65% | [3] 6.35% | [4] -45.7% | [5] -0.2% | [6] -2.65%

CCCCCCCCSC1=NS(=O)(=O)c2ccccc21
inactive: [1] 64% | [2] 28.6% | [3] 44.5% | [4] 31.1% | [5] 49.2% | [6] 31.1%

C[C@]12CC[C@@H]3c4cc(C=O)c(OCc5ccccc5)cc4CC[C@H]3[C@@H]1CCC2OCc1ccccc1 (stereo not given in full)
inactive: [1] 12.4% | [2] -8.15% | [3] 0.45% | [4] 2.9% | [5] -2.65% | [6] -0.95%

CCc1ccc(O)c(CN2CCN(Cc3cc(CC)ccc3O)CC2)c1
inactive: [1] -2.85% | [2] -15.7% | [3] 20.5% | [4] -18.4% | [5] -4.8% | [6] 17.1%

Cc1ccccc1C(=O)OCCBr
inactive: [1] 10.3% | [2] -6.2% | [3] 4.15% | [4] -27.1% | [5] 8.2% | [6] 2.9%

CCCCCCCCCCCC[Si](c1ccccc1)(c1ccccc1)c1ccccc1
inactive: [1] 9.3% | [2] 6.2% | [3] 26.1% | [4] 22.9% | [5] 1% | [6] 24.5%

O=C(O)/C=C\C(=O)Nc1ccccn1
inactive: [1] -30.6% | [2] -43.8% | [3] -52.7% | [4] -2.65% | [5] -44.9% | [6] -21.4%

O=c1c2c(c(=O)c(=O)c1=O)Nc1ccccc1N2
inactive: [1] 22.2% | [2] -6.15% | [3] 11.6% | [4] 34.7% | [5] 10.2% | [6] 15.7%

O=Cc1ccnc2c(Cl)cccc12
inactive: [1] 16.4% | [2] 22.8% | [3] -1.1% | [4] 15.1% | [5] 6.3% | [6] 18%

OC(CNC1CCCCC1)(c1ccccc1)c1ccccc1
inactive: [1] -11.2% | [2] -8.35% | [3] 13.9% | [4] 10.8% | [5] 30.2% | [6] -20.6%

O=C(OC1COC(OC(=O)c2ccc([N+](=O)[O-])cc2)C(OC(=O)c2ccc([N+](=O)[O-])cc2)C1OC(=O)c1ccc([N+](=O)[O-])cc1)c1ccc([N+](=O)[O-])cc1 (stereo not given)
inactive: [1] -6.15% | [2] 1.65% | [3] -9.9% | [4] -16.9% | [5] -1.3% | [6] 4.3%

CCCCCC/C=C/C(N)=O
inactive: [1] 5.75% | [2] 5.6% | [3] -7.8% | [4] 12.1% | [5] -20.2% | [6] 8.35%

O=c1cccc(O)[nH]1
inactive: [1] -14.8% | [2] -17.6% | [3] -15.1% | [4] -0.15% | [5] -15.7% | [6] -8.85%

CCc1nc2c(c(=O)[nH]1)C(c1ccc(Cl)cc1)C(C)(C)O2 (stereo not given)
inactive: [1] -1.2% | [2] -22.6% | [3] -17.4% | [4] 4.45% | [5] 1.1% | [6] -7.4%

O=[N+]([O-])c1ccc(NN=C2CN3CCN(C2)c2ccccc23)c([N+](=O)[O-])c1
inactive: [1] 35.4% | [2] 20.1% | [3] 59.8% | [4] 40.8% | [5] 40.6% | [6] 35.1%

Cc1cc2c(C(C)C)c(O)c(O)c(C=NCc3ccc(Br)cc3)c2c(O)c1-c1c(C)cc2c(C(C)C)c(O)c(O)c(C=NCc3ccc(Br)cc3)c2c1O
inactive: [1] -5.6% | [2] 1.6% | [3] 26.6% | [4] -22.1% | [5] -9.15% | [6] 27.8%

CCOC(=O)C1=NN(c2ccc(C)cc2)C2=CC(C)=NN(C)C(=S)N21
inactive: [1] -18.1% | [2] -7.3% | [3] -21.8% | [4] -13.6% | [5] 7.1% | [6] -49.3%

Cn1c(N)cc(=O)nc1N
inactive: [1] -7.55% | [2] 2.05% | [3] 6.2% | [4] 10.7% | [5] -1% | [6] 8.2%
